Cruzain inh Det: blocks cruzain activity in presence of Triton detergent; P25779; purified cruzain, Z-FR-AMC fluorescence, 0.01% Triton; Potency, µM, hits mostly inhibitors; 0.43% of 200,000 active; further: nearly all actives have a fitted effect of over 40% in size
Target sequence (P25779 123-467 limits assumed): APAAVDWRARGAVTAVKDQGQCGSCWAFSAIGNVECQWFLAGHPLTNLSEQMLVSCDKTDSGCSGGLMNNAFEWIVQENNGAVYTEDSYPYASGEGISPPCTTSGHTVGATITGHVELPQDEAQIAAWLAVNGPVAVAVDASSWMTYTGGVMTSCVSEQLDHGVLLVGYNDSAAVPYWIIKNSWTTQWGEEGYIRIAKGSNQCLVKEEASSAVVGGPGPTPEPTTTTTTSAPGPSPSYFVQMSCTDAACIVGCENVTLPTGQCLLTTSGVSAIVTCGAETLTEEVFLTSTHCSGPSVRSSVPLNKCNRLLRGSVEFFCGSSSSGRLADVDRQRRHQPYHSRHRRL
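Detergent-containing run (0.01% Triton X-100) in acetate buffer pH 5.5 with 5 mM DTT: enzyme at 1.5 nM final, 15 min compound preincubation at room temperature, then 2 uM Z-FR-AMC substrate. Activity taken as 60 s fluorescence increase at 360/450 nm.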
Cruzain inh noDet: inhibitors of Trypanosoma cruzi cruzain without detergent; purified cruzain, Z-FR-AMC fluorescence, no detergent; Potency, µM, usual class: inhibitors; P25779; 2.3% of 200,000 active; AID 1476; further: nearly all actives have a fitted effect of over 40% in size
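Purified cruzain at 1.5 nM, pre-incubated 15 min with compound at room temperature in 100 mM sodium acetate pH 5.5, 5 mM DTT, 0.00005% Triton X-100. Reaction started with 2 uM Z-FR-AMC; AMC fluorescence increase over 60 s gives rate.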
Each line names hits and unclear results; the compound was inactive in the other large screens. Hits are enriched below; roughly 2.6% of the tested compounds scored in any of these assays. The call rests on the fitted dose curve; in most records, active means well fitted curve in the direction sought with a large enough effect; inconclusive means small, poorly fitted or top-dose-only effect, or another doubt; inactive means no such curve, though single readings can be large; an effect the other way counts as inactive or inconclusive.

CCc1ccccc1NC(=O)c1ccc(NCCc2ccccc2)c([N+](=O)[O-])c1	none
CCOC(=O)c1sc(NC(=O)/C=C/c2c(F)cccc2Cl)nc1C	Cruzain inh noDet 13µM
COc1ccc(CNC(=O)Cc2c(C)c3cc4c(C)coc4cc3oc2=O)cc1	none
COc1ccc2c(c1)O[C@@H](c1cccc(C(F)(F)F)c1)[C@H](OC(=O)NCc1ccco1)C2=O	none
Cc1ccc(CCNC(=O)c2cc3c(s2)-c2ccccc2OC3)cc1	Cruzain inh noDet 13µM
Cc1ccccc1CSc1nnc(NC(=O)C2COc3ccccc3O2)s1 (stereo not given)	Cruzain inh noDet inconclusive
Cc1ccc(NC(=O)c2cc(-c3ccc(Br)s3)nc3ccccc23)cc1F	none
CC1(c2ccc(Cl)cc2)CC(C)(C)N(C(=O)c2ccccc2)c2ccccc21 (stereo not given)	Cruzain inh noDet inconclusive
COc1cc2oc(=O)cc(-c3ccc(-c4ccc(C)cc4)cc3)c2c(OC)c1OC	none
O=C(Nc1nc2c(F)cccc2s1)c1ccc(S(=O)(=O)N2CCCc3ccccc32)cc1	none
Cc1ccc(SCc2ccc(C(=O)Nc3cccc([N+](=O)[O-])c3)cc2)cc1	Cruzain inh noDet 20µM
CC(NC(=O)c1ccc2c(c1)N(Cc1cccc(F)c1)C(=O)c1ccccc1S2)c1ccccc1 (stereo not given)	Cruzain inh noDet inconclusive
O=C(CSc1nnc(SCc2cccc3ccccc23)s1)N=Nc1c(O)[nH]c2ccccc12	Cruzain inh noDet 7.94µM
N#Cc1c(C(F)(F)F)cc(-c2cccs2)nc1SCc1ccc(F)cc1	none
Cc1ccc(OCC(=O)Nc2ccc(S(=O)(=O)Nc3cc(C)nc(C)n3)cc2)c(Br)c1	Cruzain inh noDet inconclusive
Fc1ccccc1-c1nc(-c2ccccc2)oc1NC1CCCCC1	none
COc1cc(NC(=O)C2CCN(S(=O)(=O)c3ccc4c(c3)CCCC(=O)N4)CC2)cc(OC)c1	none
O=C(O)CCC(=O)Nc1cccc(C(=O)Nc2cccc(Cl)c2)c1	none
C=CCNC(=O)c1ccc2nc(-c3ccccc3)c(-c3ccccc3)nc2c1	none
Cc1ccc(Cn2ccn(CC(=O)Nc3c(C)cc(C)cc3C)c(=O)c2=O)cc1	none
O=C(CSc1nnc2c(n1)[nH]c1ccccc12)Nc1ccc2c(c1)OCO2	Cruzain inh noDet 25µM
Cc1ccc(NC(=O)CN2C(=O)S/C(=C\C(=O)Nc3ccc(Cl)cc3)C2=O)cc1	Cruzain inh noDet 10µM
Cc1ccc(-c2nnn(CC(=O)Nc3ccc(S(=O)(=O)N4CCC(C)CC4)cc3)n2)cc1	Cruzain inh noDet 10µM
CCOC(=O)Cc1csc(NC(=O)CSc2ncnc3c2cnn3-c2ccccc2Cl)n1	none
O=S(=O)(Nc1cc(Sc2cccc3cccnc23)c(O)c2ccccc12)c1ccccc1	Cruzain inh noDet 3.16µM
CC(=O)c1ccc(-c2nc3ccccc3n2C)o1	Cruzain inh noDet 15.8µM
CC(=O)c1ccc(NC(=O)COC(=O)c2c3c(nc4ccccc24)/C(=C\c2cccs2)CCC3)cc1	Cruzain inh noDet 7.9µM
Cc1nc(NC(=O)c2ccco2)sc1-c1csc(Nc2ccc(Cl)cc2Cl)n1	Cruzain inh noDet 13µM
N#C/C(=C\Nc1ccc2c(c1)OCCO2)c1nc(-c2ccccc2)cs1	Cruzain inh noDet inconclusive
CC(C)CN(CCCNC(=O)c1cc(-c2cccs2)nc2ccccc12)CC(C)C	none
COC(=O)[C@@]1(Cc2ccccc2)[C@H]2c3cc(C(=O)N(C)C)n(Cc4ccccc4)c3C[C@H]2CN1C(=O)c1ccccc1	Cruzain inh noDet inconclusive
Cc1scc(CN2CCN(c3ccccc3F)CC2)c1C	none
Cc1nn(-c2ccccc2)c2sc(C(=O)Nc3cccc(O)c3)cc12	none
NCCSCc1ccccc1Cl	none
CCOC(=O)c1sc(NC(=O)c2cc(-c3ccccc3C)nc3ccccc23)c(C#N)c1C	Cruzain inh noDet 10µM
CCC(=O)N1CCc2cc(Br)cc(S(=O)(=O)CCC(=O)Nc3ccc(C)c(C)c3)c21	none
Nc1ccc(C2=Nc3cccc4cccc(c34)N2)cc1	Cruzain inh noDet 3.2µM
Cc1ccccc1OCC(=O)Nc1ccc2c(c1)Cc1ccccc1-2	Cruzain inh noDet inconclusive
COc1ccc2[nH]cc(CCNc3ccnc(-c4cccc(NS(C)(=O)=O)c4)n3)c2c1	none
CCOc1cccc(C(=O)Nc2nc(-c3ccc(S(=O)(=O)N4CCOCC4)cc3)cs2)c1	Cruzain inh noDet inconclusive
CCn1c(=N)c(C(=O)OC)cc2c(=O)n3ccccc3nc21	Cruzain inh Det 0.199µM
O=C(CCN1CCN(c2ccccc2F)CC1)c1ccc(Br)cc1	Cruzain inh Det 14µM, Cruzain inh noDet inconclusive
Cc1ccc2[nH]c(=O)c(CN(Cc3nnnn3Cc3ccccc3)C3CCCC3)cc2c1	none

Compound activity deposited in PubChem by National Center for Advancing Translational Sciences (NCATS).
